Vaccinia Venus: inhibitors of vaccinia virus (Venus reporter) | hit rate 0.46% among 330,000 | AID 720580 | Vaccinia virus Venus reporter expression, fluorescence | Potency, µM (series often up to 36.5 µM), for the others: at the top dose activity change, negative = inhibition, actives largely listed as inhibitors; calls by dose curve; tested in A549 cells; also: % is scaled to controls: 0 for no effect and ±100 for the full control effect; nearly all actives have a fitted effect of over 30% in size
Vaccinia mCherry: vaccinia inhibition (mCherry reporter); Vaccinia virus mCherry reporter infection, fluorescence; Potency, µM (series often up to 36.5 µM), for inactives: at the top dose activity change, negative = inhibition, usual class: inhibitors; hit rate 0.63% among 310,000; calls by dose curve; tested in A549 cells; also: % is scaled to controls: 0 for no effect and ±100 for the full control effect; nearly all actives have a fitted effect of over 35% in size
SARS PLpro yeast: blocks SARS-CoV papain-like protease in a yeast assay | S. cerevisiae expressing SARS-CoV PLpro, growth rescue | Potency, µM (highest dose often 32.9 µM), for inactives: at the highest dose activity, positive = growth rescue, hits mostly activators | hit rate 0.19% among 330,000; calls by dose curve; also: 0% is about no effect; nearly all actives have a fitted effect of over 55% in size
AmpC inh no detg: AmpC beta-lactamase inhibition without detergent. AmpC nitrocefin hydrolysis, absorbance 480 nm, 0.0001% Triton. Potency, µM (doses to about 57.1 µM), for the others: at the top dose activity change, negative = inhibition, hits mostly inhibitors. P00811. hit rate 0.52% among 330,000. AID 485341;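 also: plate controls were no compound for no effect and no enzyme for full effect; nearly all actives have a fitted effect of over 20% in size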
Target sequence (P00811 whole entry, looked up): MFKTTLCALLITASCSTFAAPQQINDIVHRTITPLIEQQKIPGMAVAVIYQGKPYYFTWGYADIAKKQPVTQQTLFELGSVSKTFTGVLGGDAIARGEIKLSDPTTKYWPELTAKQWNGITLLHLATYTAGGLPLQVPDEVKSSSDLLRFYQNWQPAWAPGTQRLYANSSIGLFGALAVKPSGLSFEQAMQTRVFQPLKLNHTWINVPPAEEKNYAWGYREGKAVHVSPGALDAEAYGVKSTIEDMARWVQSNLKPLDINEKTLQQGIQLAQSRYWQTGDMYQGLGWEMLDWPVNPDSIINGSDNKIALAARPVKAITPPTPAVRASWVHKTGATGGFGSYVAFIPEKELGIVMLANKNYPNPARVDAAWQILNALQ
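AmpC (5.3 nM in the dispensed reagent) in 20 mM phosphate pH 7.0 with 0.01% (detergent screen) or 0.0001% Triton X-100 was preincubated with compounds for 15 min at room temperature. Nitrocefin was then added from an 800 uM solution, and hydrolysis was followed at 480 nm.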
AmpC detergent: blocks E. coli AmpC beta-lactamase in detergent assay; P00811; AmpC hydrolysis of nitrocefin, absorbance 480 nm, 0.01% Triton; Potency, µM (titrated, usually from 114 µM), for the others: top-dose activity change, negative = inhibition, hits mostly inhibitors; hit rate 0.041% among 370,000;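 also: 0% = no-compound wells and -100% = no-enzyme wells; nearly all actives have a fitted effect of over 25% in size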
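AmpC (5.3 nM in the dispensed reagent) in 20 mM phosphate pH 7.0 with 0.01% (detergent screen) or 0.0001% Triton X-100 was preincubated with compounds for 15 min at room temperature. Nitrocefin was then added from an 800 uM solution, and hydrolysis was followed at 480 nm.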
The depositor's hits bear a star; i = inactive; ? = inconclusive; . = no result shown; ! = a repeat was not active. Shown are actives, neighbours in structure and some others; about 1.3% of the full set was active somewhere. Unless noted, calls follow the shape of the dose curve; as a rule, active = well fitted curve in the direction sought with a large enough effect; inconclusive = small, poorly fitted or top-dose-only effect, or another doubt; inactive = no such curve, though single readings can be large; an effect the other way counts as inactive or inconclusive. Potency is read from the fitted curve at half-maximal effect.

SMILES	Vaccinia Venus	Vaccinia mCherry	SARS PLpro yeast	AmpC inh no detg	AmpC detergent
CCN1CCN(Cc2ccc(NC(=O)c3cc(NC(=O)c4cc5cccc(OC)c5o4)cc(OC)c3)cc2C(F)(F)F)CC1	13µM*!	?	0%	111%	6%
COc1ccc(/C(C)=N/OC/C(O)=C(\C#N)c2nc3ccccc3[nH]2)c(OC)c1	.	.	1%	14µM*	-12%
COC(=O)c1cc2c(n1S(=O)(=O)c1ccc(C)cc1)C(=O)C(=O)c1[nH]cc(C(=O)OCc3ccccc3)c1-2	2.5µM*	2.2µM*	.	.	.
CC(=NNC(=S)N1CCCCC1)c1ccccn1	10µM*	4.5µM*	.	.	.
Cn1c(SCC(=O)C(C)(C)C)nnc1-c1ccncc1	.	.	10%	-3%	-6%
O=C1CCCc2c1[nH]c1c(Br)cccc21	11µM*	.	-1%	-8%	-13%
Cc1sc2ncnc(N3CCC(C(=O)N(C)CC(=O)Nc4ccccc4Cl)CC3)c2c1C	-28%	-24%	1%	184%	-2%
CC(=O)N(Cc1ccc(F)cc1)C1=C(NCc2ccccc2)C(=O)c2ccccc2C1=O	3.5µM*	2.5µM*	-20%	49%	-1%
O=C(CCS(=O)(=O)c1ccc(Cl)cc1)Nc1nnc(-c2ccco2)o1	?	10µM*	-1%	?	?
COc1cccc(NC(=O)Nc2nc(-c3ccc(OC)c(OC)c3)cs2)c1	14µM*	?	-4%	7%	10%
COC(=O)c1ccc(/C=N/Nc2nc(-c3ccc(C)cc3)cs2)cc1	?	13µM*	29%	-21%	-13%
Cn1c2cc(B(O)O)sc2c2cnn(Cc3c(F)cccc3Cl)c(=O)c21	.	.	-2%	5µM*	2.5µM*
Cc1ccc(CN2CCC(C3(c4ccccn4)NC(=O)N(CC4CCCO4)C3=O)CC2)cc1C (configuration not stated)	-17%	-4%	.	.	.
Cc1c(Cl)c([N+](=O)[O-])nn1Cc1ccc(C(=O)N/N=C\c2ccccn2)o1	?	-25%	-16%	-22%	-6%
COCc1c(C(=O)N2CCN(C)CC2)cnn1-c1ncc2c(n1)-c1ccccc1CCC2	-12%	-24%	.	.	.
N#Cc1c(-c2c(Cl)cccc2Cl)noc1/C=C/Nc1ccc(C(=O)O)cc1	-17%	i	3%	18µM*	2%
O=C(CC1C[C@H](C(=O)N2CCCCC2)[C@@]2(CCc3ccccc3)c3[nH]c4ccccc4c3CCN2C1=O)NCCc1ccccn1 (some centres not stated)	?	10µM*	.	.	.
Clc1ccc2c(-c3ccccc3)nc(-c3cccs3)nc2c1	-6%	-12%	.	.	.
CN1CCN(CCCN2c3ccccc3Sc3ccc(Cl)cc32)CC1	11µM*	11µM*!	-30%	225%	-6%
CCOC(=O)CN(C)C(=O)c1cnn(-c2ncc3c(n2)-c2ccccc2CCC3)c1C	-8%	-9%	.	.	.
O=C(COc1ccccc1)Nc1ccc(S(=O)(=O)N2CCCCCC2)cc1	.	.	-1%	-49%	5%
COc1ccccc1OCC(=O)N/N=C/c1cccc2cccnc12	-30%	?	-8%	-22%	0%
COc1ccc(OC)c(C2C(C(=O)Nc3ccc(F)cc3)=C(C)Nc3nc(CCCO)nn32)c1 (configuration not stated)	.	.	-2%	8.9µM*	-3%
O=C(c1cccnc1)C1CCCN(Cc2ccc3c(c2)CN(C(=O)c2cn4ccccc4n2)CCO3)C1 (configuration not stated)	-2%	-13%	.	.	.
Cc1ccccc1NS(=O)(=O)c1cc(C(=O)Nc2cccc([N+](=O)[O-])c2)ccc1C	11µM*	?	-6%	-36%	-17%
O=C(Nc1cccc(-c2csc(Nc3ccccc3)n2)c1)c1ccccc1	?	5µM*	-13%	-39%	1%
C=CCn1c(SCC(=O)NCCCC)nc2scc(-c3ccco3)c2c1=O	-13%	-6%	8%	-23%	?
CC(C)C[C@@H](CN1CCC[C@@H]1CN1C(=S)NC[C@@H]1Cc1ccccc1)N1C[C@H](Cc2ccc(O)cc2)N(CC2CCCCC2)C1=S	-1%	44%	.	.	.
Cc1cc(C)c(C(=O)/C=C/c2ccc(C(C)C)cc2)c(=O)[nH]1	?	5µM*	-8%	-19%	0%

Screens: PubChem BioAssay, National Center for Advancing Translational Sciences (NCATS)
